The structures appear in SMILES notation. “And” between values parts separate entries of the source, which are not always exact repeats. Equal values may be shown once. More than one record can exist for a structure, and the calls need not agree. The source made the active and inactive calls. The calls were made as follows: active = hit-call score of the fitted dose curve at least 0.9, where 1 is the maximum; inactive = score below 0.9.

Read-out in experiment [1]: Collagen IV, COL4A1 (gene 1282)
Description: BSK_MyoF_CollagenIV: BioMAP Diversity Plus: MyoF Assay for Collagen IV Biomarker Activity (AID 2284247). Particulars: primary human lung fibroblasts. In a few lines: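 ELISA read-out of Collagen IV in lung fibroblast cultures, 24 h post-dosing; gain of signal relative to DMSO vehicle baseline defines activity.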

Read-out in experiment [2]: Monokine induced gamma interferon (MIG), CXCL9 (gene 4283)
Description: BSK_KF3CT_MIG: BioMAP Diversity Plus: KF3CT Assay for Monokine induced gamma interferon (MIG) Biomarker Activity (AID 2284248). The settings on record: primary human keratinocytes with fibroblasts. Put shortly:
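The assay uses a co-culture of human keratinocytes and foreskin fibroblasts. Measurement occurs 24 hours after dosing, with MIG detected by ELISA and the DMSO control as baseline.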

Read-out in experiment [3]: Vascular cell adhesion molecule 1 (VCAM1), VCAM1 (gene 7412)
The experiment in a line: BSK_BF4T_VCAM1: BioMAP Diversity Plus: BF4T Assay for Vascular cell adhesion molecule 1 (VCAM1) Biomarker Activity (AID 2284249). Particulars: primary human bronchial epithelial cells with fibroblasts. Put shortly: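 Cell-surface VCAM-1 quantified by ELISA after 24 h chemical exposure of human bronchial epithelial/dermal fibroblast co-cultures, with SRB staining in parallel wells for cytotoxicity; DMSO baseline, positive-direction fitting.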

Read-out in experiment [4]: Collagen I, COL1A1 (gene 1277)
The experiment in a line: BSK_hDFCGF_CollagenI: BioMAP Diversity Plus: hDFCGF Assay for Collagen I Biomarker Activity (AID 2284250). The settings on record: primary human foreskin fibroblasts. Put shortly: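 ELISA read-out of Collagen I in human dermal foreskin fibroblast cultures, 24 h after dosing. Gain of signal versus DMSO vehicle defines activity.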

Read-out in experiment [5]: Plasminogen activator inhibitor-1 (PAI1), SERPINE1 (gene 5054)
The experiment in a line: BSK_KF3CT_PAI1: BioMAP Diversity Plus: KF3CT Assay for Plasminogen activator inhibitor-1 (PAI1) Biomarker Activity (AID 2284252). Particulars: primary human keratinocytes with fibroblasts. In a few lines:
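Keratinocyte + dermal fibroblast co-culture (human primary); 24 h post-dose; PAI-1 by ELISA; gain-of-signal fit vs DMSO control.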

Read-out in experiment [6]: Monocyte Chemoattractant Protein-1 (MCP1), CCL2 (gene 6347)
Description: BSK_IMphg_MCP1: BioMAP Diversity Plus: IMphg Assay for Monocyte Chemoattractant Protein-1 (MCP1) Biomarker Activity (AID 2284253). The settings on record: primary human endothelial cells with macrophages. Put shortly: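 ELISA readout of MCP-1 at 24 hours in IMphg co-cultures of venular endothelial cells and macrophages, normalised to DMSO; parallel cultures stained with sulforhodamine B for overt cytotoxicity.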

Read-out in experiment [7]: Interleukin-8 (IL8), CXCL8 (gene 3576)
Description: BSK_KF3CT_IL8: BioMAP Diversity Plus: KF3CT Assay for Interleukin-8 (IL8) Biomarker Activity (AID 2284254). Particulars: primary human keratinocytes with fibroblasts. Put shortly:
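ELISA detection of IL-8 from a human skin co-culture, keratinocytes with foreskin fibroblasts, at 24 h following chemical exposure, with gain of signal scored against DMSO controls.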

Read-out in experiment [8]: Macrophage Inflammatory Protein-1 Alpha (MIP1a), CCL3 (gene 6348)
Description: BSK_IMphg_MIP1a: BioMAP Diversity Plus: IMphg Assay for Macrophage Inflammatory Protein-1 Alpha (MIP1a) Biomarker Activity (AID 2284255). The settings on record: primary human endothelial cells with macrophages. Put shortly:
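MIP-1a protein levels were quantified by ELISA after 24 h treatment of human endothelial cell–macrophage co-cultures, compared with DMSO. Parallel cultures were fixed with TCA and stained with 0.1% SRB to gauge overt cytotoxicity.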

Read-out in experiment [9]: Plasminogen activator inhibitor-1 (PAI1), SERPINE1 (gene 5054)
Description: BSK_MyoF_PAI1: BioMAP Diversity Plus: MyoF Assay for Plasminogen activator inhibitor-1 (PAI1) Biomarker Activity (AID 2284256).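 As to outcome: PAI-1 protein level measured by ELISA in fibroblast cultures; PAI-1 read 24 h after compound addition.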 Particulars: primary human lung fibroblasts. Put shortly: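 Activity reflects increased PAI-1, determined by ELISA and compared with DMSO, in human lung fibroblasts treated for 24 h.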

Read-out in experiment [10]: Interferon-inducible T-cell alpha chemoattractant (ITAC), CXCL11 (gene 6373)
The experiment in a line: BSK_hDFCGF_ITAC: BioMAP Diversity Plus: hDFCGF Assay for Interferon-inducible T-cell alpha chemoattractant (ITAC) Biomarker Activity (AID 2284251). Particulars: primary human foreskin fibroblasts. In a few lines: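 Chemical dosing of primary human foreskin fibroblast cultures preceded ELISA measurement of I-TAC at 24 h. Response was analysed in the positive direction using DMSO as baseline, while parallel SRB staining measured cytotoxicity.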

As to `FC(F)(F)C(F)(F)C(F)(F)C(F)(F)C(F)(F)C(F)(F)C(F)(F)C(F)(F)CCS`, the outcome in [1], in experiment [2], in experiment [3], in experiment [4], in experiment [5] and in [6] was inactive. Further, the outcome in experiment [7], in experiment [8] and in experiment [9] was inactive.

Take `FC(F)(F)C(F)(F)C(F)(F)C(F)(F)C(F)(F)C(F)(F)CC1CO1` (stereo unspecified): the result in experiment [1], in experiment [2], in experiment [3], in experiment [4], in [10] and in [5] was inactive. The result in experiment [6], in experiment [7], in [8] and in experiment [9] was inactive.

`FC(F)(F)C(F)(F)C(F)(F)N(C(F)(F)C(F)(F)C(F)(F)F)C(F)(F)C(F)(F)C(F)(F)F`: the result in experiment [1], in experiment [2], in [3], in experiment [4], in experiment [5] and in [6] was inactive. Besides, the outcome in experiment [7], in experiment [8] and in experiment [9] was inactive.

`OCC(F)(F)C(F)(F)C(F)(F)C(F)(F)C(F)(F)C(F)F`: the result in experiment [1], in experiment [2], in experiment [3], in experiment [4], in experiment [5] and in experiment [6] was inactive. For the same compound, the outcome in experiment [7], in [8] and in [9] was inactive.

With `O=C(O)C(F)(F)C(F)(F)C(F)(F)C(F)(F)F`, the outcome in experiment [1], in experiment [2], in [3], in experiment [4], in experiment [10] and in experiment [5] was inactive. In addition, the result in experiment [6], in experiment [7], in experiment [8] and in [9] was inactive.

Broadly, the AC50 is the midpoint of the concentration-response curve, whichever way the signal moves. For `O=S(=O)(OCC(F)F)C(F)(F)F`, the outcome in [1], in experiment [2], in [3], in experiment [4], in experiment [5] and in experiment [6] was inactive. Also, the outcome in experiment [7], in [8] and in experiment [9] was inactive. Further, the half-maximal activity concentration (AC50) in experiment [5] was 324 nM (active).

Turning to `FC1CC(F)(F)C(F)(F)C1(F)F` (stereo unspecified), the result in [1], in [2], in experiment [3], in experiment [4], in experiment [5] and in [6] was inactive. Besides, the result in experiment [7], in experiment [8] and in experiment [9] was inactive.

Turning to `Nc1ccc([N+](=O)[O-])cc1O`, the result in experiment [1] and in [9] was inactive.

Regarding `O=C(CC(=O)C(F)(F)C(F)(F)F)C(F)(F)F`, the result in experiment [1], in [2], in experiment [3], in experiment [4], in [5] and in experiment [6] was inactive. Besides, the outcome in experiment [7], in experiment [8] and in [9] was inactive.

For the compound `CCCCC(CC)COP(=O)(O)OCC(CC)CCCC` (stereo unspecified), the result in experiment [2], in [4] and in experiment [7] was inactive. Also, the AC50 was 20 µM (active) in experiment [4]; 31.1 µM (active) and 26.6 µM (active) in experiment [5].

Turning to `CCc1ccc(C(c2ccc(CC)cc2)C(Cl)Cl)cc1`, in experiment [1], the outcome was inactive. In [9], the AC50 is 31.1 µM (active).

On to `C=CC(F)(F)C(F)(F)C(F)(F)C(F)(F)C(F)(F)C(F)(F)C(F)(F)C(F)(F)F`, for which the outcome in experiment [1], in experiment [2], in experiment [3], in [4], in experiment [5] and in experiment [6] was inactive. The outcome in experiment [7], in experiment [8] and in experiment [9] was inactive.

Regarding `CCCCCCCCC(F)(F)C(F)(F)C(F)(F)C(F)(F)C(F)(F)C(F)(F)F`, the outcome in [1], in [2], in experiment [3], in experiment [4], in [5] and in experiment [6] was inactive. Besides, the outcome in experiment [7], in experiment [8] and in experiment [9] was inactive.

For the compound `CCCCCCC(C)OC(=O)CCCCC(=O)OC(C)CCCCCC` (stereo unspecified), the outcome in [1] and in [9] was inactive.

For the compound `O=C(O)C(F)(F)C(F)(F)OC(F)(F)F`, the result in experiment [1], in experiment [2], in experiment [3], in [4], in experiment [5] and in experiment [6] was inactive. Moreover, the outcome in [7], in [8] and in [9] was inactive.

In the case of `FC(F)(F)C(F)(F)C(F)(F)C(F)(F)C(F)(F)C(F)(F)C(F)(F)Br`, the result in experiment [1], in experiment [2], in experiment [3], in [4], in experiment [5] and in [6] was inactive. For the same compound, the outcome in experiment [7], in [8] and in [9] was inactive.

With `CC(=O)Nc1ccc(N=Nc2cc(C)ccc2O)cc1`, the AC50 in [1] is 10.6 µM (active). In addition, the outcome in [9] was inactive.

On to `CC(CCl)OP(=O)(OC(C)CCl)OC(C)CCl` (stereo unspecified), for which the outcome in [1] and in experiment [9] was inactive.

Values taken from PubChem BioAssay (EPA / NIEHS).
